Compound activity from PubChem BioAssay.
The entries come from a sample that favours hits as a whole.
Algae TAG accum: inducers of triacylglycerol accumulation in Chlamydomonas reinhardtii algae. Chlamydomonas reinhardtii TAG, Nile Red fluorescence, 72 h. calls only at 10 µM (by protocol). actives 0.84% (n = 44,000). AID 1159537; call rule not given here;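 also: hits raise Nile Red signal meaning more stored TAG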
An asterisk follows results filed as active.

For COc1ccc([N+](=O)[O-])cc1NS(=O)(=O)c1ccc(NC(C)=O)cc1 the results were Algae TAG accum inactive.
Cc1cccc(N2CCN(C(=O)C3CCN(CC4CCCCC4)CC3)CC2)c1C was read as Algae TAG accum active.
Screening CCN(Cc1ccccc1)C(=O)C1CCN(Cc2ccccc2F)CC1 returned Algae TAG accum active.
c1cc2c(cc1CNc1ccc3cn[nH]c3c1)OCO2 was read as Algae TAG accum inactive.
For Cc1ccc(NC(=O)CCC2CCCCC2)c([N+](=O)[O-])c1 the results were Algae TAG accum inactive.
COc1ccc(C2Nc3cc(C)ccc3NC3=C2C(=O)CC(C)(C)C3)cc1 (configuration not stated) was read as Algae TAG accum inactive.
Screening O=C(Nc1ccc([N+](=O)[O-])c(NC(=O)c2ccco2)c1)c1ccco1 returned Algae TAG accum inactive.
COc1ccccc1N1CCN(C2CCN(Cc3ccc4c(c3)OCO4)CC2)CC1 was read as Algae TAG accum inactive.
`Cc1ccc(OCC(=O)N2CCOCC2)c(Br)c1` gave Algae TAG accum inactive.
Screening CCn1c(SCc2ccc([N+](=O)[O-])cc2)nnc1-c1ccc(C)cc1 returned Algae TAG accum inactive.
Screening Cc1ccc(OCCCCN2CCOCC2)c(C)c1 returned Algae TAG accum inactive.
For O=C(Nc1ncccn1)c1ccc([N+](=O)[O-])cc1 the results were Algae TAG accum inactive.
`CC(C)(Oc1ccc(Cl)cc1)C(=O)N1CCN(c2ccc(F)cc2)CC1` gave Algae TAG accum active.
For CCCN(CCO)Cc1c(F)cccc1F the results were Algae TAG accum inactive.
Screening CC(=O)Nc1ccc(Sc2ccccc2[N+](=O)[O-])cc1C returned Algae TAG accum inactive.
`c1ccc(CN2CCN(C3C4CC5CC(C4)CC3C5)CC2)cc1` (configuration not stated) gave Algae TAG accum inactive.
O=C(COc1ccc(-c2ccccc2)cc1)NCC1CCCO1 (configuration not stated) was read as Algae TAG accum inactive.
O=C(c1ccccc1)c1ccc(OCCCCn2ccnc2)cc1 was read as Algae TAG accum active.
CC(C)c1ccc(NS(=O)(=O)c2cccs2)cc1 was read as Algae TAG accum inactive.
CN(C)Cc1cc(Cl)ccc1O was read as Algae TAG accum inactive.
Screening Cc1ccc(NC(=O)COc2ccccc2[N+](=O)[O-])cc1Cl returned Algae TAG accum inactive.
c1cc2c(cc1CNC1CCCCC1)OCO2 was read as Algae TAG accum inactive.
`O=C(Nc1ccc2nn(-c3ccc(F)cc3)nc2c1)c1ccc2c(c1)OCCO2` gave Algae TAG accum inactive.
For COc1ccc(CCNC(=O)c2ccc(N3CCOCC3)c([N+](=O)[O-])c2)cc1OC the results were Algae TAG accum inactive.
For Cc1ccc(C(=O)Nc2ccncc2)cc1[N+](=O)[O-] the results were Algae TAG accum inactive.
Screening Cc1cc(C)c(C)c(OCCCCN2CCOCC2)c1 returned Algae TAG accum active.
Screening CCN(CC)c1nc(-c2ccc([N+](=O)[O-])cc2)nc2ccccc12 returned Algae TAG accum inactive.
For CCN1CCN(C(=O)c2cc(OC)cc(OC)c2)CC1 the results were Algae TAG accum inactive.
`CN1CCN(CCOCCOc2ccc(Cl)cc2C(C)(C)C)CC1` gave Algae TAG accum inactive.
COc1ccc(-n2nc3cc(C)c(NC(=O)c4ccco4)cc3n2)cc1Cl was read as Algae TAG accum inactive.
`O=C(COc1ccc(Cl)cc1)Nc1nccs1` gave Algae TAG accum inactive.
`CCc1ccc(CN2CCC(N3CCN(c4ccccc4OC)CC3)CC2)cc1` gave Algae TAG accum inactive.
For O=[N+]([O-])c1ccc(CNC2CCCC2)cc1 the results were Algae TAG accum active.
Screening C/C(=C\c1ccccc1)CN(C)C1CCN(C)CC1 returned Algae TAG accum inactive.
Cc1c(C(=O)Nc2ccccc2C(N)=O)cccc1[N+](=O)[O-] was read as Algae TAG accum inactive.
Screening CCOC(=O)N1CCN(CC(O)COCCC23CC4CC(CC(C4)C2)C3)CC1 (configuration not stated) returned Algae TAG accum inactive.
For COc1cccc(N2C(=O)C(O)=C(C(C)=O)C2c2ccccc2[N+](=O)[O-])c1 (configuration not stated) the results were Algae TAG accum inactive.
Screening CC1CCCCC1NCc1ccc([N+](=O)[O-])cc1 (configuration not stated) returned Algae TAG accum inactive.
CCCCOc1ccc(C(=O)N(C)c2c(C)n(C)n(-c3ccccc3)c2=O)cc1 was read as Algae TAG accum inactive.
COc1cccc(CN2CCN(C(=O)c3cc(OC)c(OC)c(OC)c3)CC2)c1OC was read as Algae TAG accum active.
For COc1ccc(N2CCN(C(=O)Cc3ccccc3)CC2)cc1 the results were Algae TAG accum inactive.
`COc1cc(C(=O)Nc2cccc(F)c2)cc(OC)c1OC` gave Algae TAG accum inactive.
`CN1CCC(N(C)Cc2ccc(Cl)c(Cl)c2)CC1` gave Algae TAG accum inactive.
Screening CCN1CCN(CC(O)COCCC23CC4CC(CC(C4)C2)C3)CC1 (configuration not stated) returned Algae TAG accum active.
`CC(=O)N1CCN(c2ccc([N+](=O)[O-])c(NCc3ccccc3)c2)CC1` gave Algae TAG accum inactive.
For CCOc1ccc(CN(C)C2CCN(C)CC2)cc1 the results were Algae TAG accum inactive.
Screening CC(=O)N(C1=C(N(C)C)C(=O)c2ccccc2C1=O)c1ccc(F)c(F)c1 returned Algae TAG accum inactive.
Cc1ccc(C(C)C)cc1OCCNCCN was read as Algae TAG accum inactive.
Screening CC(C)(Oc1ccc(Cl)cc1)C(=O)Nc1ccc(Br)cc1F returned Algae TAG accum active.
CCCC(=O)Nc1cc(OC)c(Cl)cc1OC was read as Algae TAG accum inactive.
For Cc1ccc(S(=O)(=O)n2cccn2)cc1 the results were Algae TAG accum active.
Screening Cc1cccc(-c2nnc(-c3ccco3)o2)c1 returned Algae TAG accum inactive.
COc1ccc(OC)c(CN2CCN(Cc3cc(OC)c(OC)c(OC)c3)CC2)c1 was read as Algae TAG accum inactive.
Screening O=C(Nc1ccc(Cl)cc1)c1ccccc1Br returned Algae TAG accum inactive.
`O=C(CSC1=NCCS1)Nc1ccc(F)cc1F` gave Algae TAG accum inactive.
Screening C=CCn1c(=O)c(C(=O)Nc2ccc([N+](=O)[O-])cc2)c(O)c2ccccc21 returned Algae TAG accum inactive.
For Cc1ccc(C)c(NC(=O)CN(Cc2ccccc2)S(=O)(=O)c2ccc(F)cc2)c1 the results were Algae TAG accum inactive.
For CC(CCc1ccccc1)NS(=O)(=O)c1ccccc1[N+](=O)[O-] (configuration not stated) the results were Algae TAG accum inactive.
Screening c1cc2c(cc1CN1CCCCC1)OCO2 returned Algae TAG accum inactive.
O=c1[nH]c(/C=C/c2ccccc2)nc2ccccc12 was read as Algae TAG accum inactive.
COCC(C)NC(=O)N1CCOCC1 (configuration not stated) was read as Algae TAG accum inactive.
For Cc1cc(C)cc(NS(=O)(=O)c2cccs2)c1 the results were Algae TAG accum inactive.
Cc1c(NC(=O)COc2ccc(Br)cc2)cccc1[N+](=O)[O-] was read as Algae TAG accum active.
`CCOc1ccc(N(C(C)C(N)=O)S(C)(=O)=O)cc1` (configuration not stated) gave Algae TAG accum inactive.
For CC1CN(C(=O)CC(c2ccccc2)c2ccccc2)CC(C)O1 (configuration not stated) the results were Algae TAG accum inactive.
